This note sets out measurements from PubChem BioAssay (NCATS).

SMILES strings stand for the structures. Inconclusive results are not listed. Unmarked numbers belong to inactive results. Calls of active or inactive are those of the source. Unless noted, calls follow the shape of the dose curve; as a rule, active = well fitted curve in the direction sought with a large enough effect; inconclusive = small, poorly fitted or top-dose-only effect, or another doubt; inactive = no such curve, though single readings can be large; an effect the other way counts as inactive or inconclusive.

Test [1] concerns the target Aldehyde dehydrogenase, mitochondrial (Homo sapiens) (UniProt P05091). The experiment in a line: qHTS for Inhibitors of the Aldehyde Dehydrogenase Family (ALDH2) Confirmatory screens (AID 2061303; active = well fitted inhibition curve with a large enough effect; title and protocol of this record describe different tests; also: nearly all actives have a fitted effect of over 45% in size; also: potency is read from the fitted curve at half-maximal effect; as to activity change, negative = inhibition: % is scaled to controls: 0 for no effect and ±100 for the full control effect).
The nature of test [2]: qHTS for Inhibitors of the Aldehyde Dehydrogenase Family (ALDH1A2, ALDH1A3, ALDH2, ALDH3A1) (AID 2061307). Also: nearly all actives have a fitted effect of over 50% in size. As to activity change, negative = inhibition: % is scaled to controls: 0 for no effect and ±100 for the full control effect.
Test [3] addresses Aldehyde dehydrogenase, mitochondrial (Homo sapiens) (UniProt P05091). The experiment in a line: qHTS for Inhibitors of the Aldehyde Dehydrogenase Family (ALDH2) Primary screen (AID 2061308). Also: nearly all actives have a fitted effect of over 55% in size. Also: potency is read from the fitted curve at half-maximal effect.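 As to activity change, negative = inhibition: plate controls were vehicle for no effect and reference inhibitor for full effect.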
In test [4] the target is Retinaldehyde dehydrogenase 3 (Homo sapiens) (UniProt P47895). The experiment in a line: qHTS for Inhibitors of the Aldehyde Dehydrogenase Family (ALDH1A3) Confirmatory screens (AID 2061311). Also: nearly all actives have a fitted effect of over 60% in size. Also: potency is read from the fitted curve at half-maximal effect. As to activity change, negative = inhibition: % is scaled to controls: 0 for no effect and ±100 for the full control effect.
Test [5] has as its target Retinal dehydrogenase 2 (Homo sapiens) (UniProt O94788). The experiment in a line: qHTS for Inhibitors of the Aldehyde Dehydrogenase Family (ALDH1A2) Confirmation screens (AID 2061314). Also: nearly all actives have a fitted effect of over 65% in size. Also: potency is read from the fitted curve at half-maximal effect.
In test [6] the target is Aldehyde dehydrogenase 1A1 (Homo sapiens) (UniProt P00352). The experiment in a line: qHTS for Inhibitors of the Aldehyde Dehydrogenase Family (ALDH1A1) Confirmatory screens (AID 2061316). Also: nearly all actives have a fitted effect of over 65% in size. Also: potency is read from the fitted curve at half-maximal effect. As to activity change, negative = inhibition: % is scaled to controls: 0 for no effect and ±100 for the full control effect.
The target in test [7] is Retinaldehyde dehydrogenase 3 (Homo sapiens) (UniProt P47895). The experiment in a line: qHTS for Inhibitors of the Aldehyde Dehydrogenase Family (ALDH1A3) Primary screen (AID 2061315).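 Also: plate controls were DMSO vehicle for no effect and reference inhibitor for full effect.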

In the case of `O=C1Nc2ccccc2/C1=C\c1cc(F)c(O)c(F)c1`, the Potency result in test [1] and in test [2] was “inactive” in each case. The Potency in test [3] is 1.12 µM (active); in test [4] it was 3.16 µM (active); in test [5], 5.62 µM (active); in test [6], 8.96 µM (active).
For `FC(F)(F)c1cc(N2CCN(C(=S)Nc3cc(Cl)ccn3)CC2)cc(C(F)(F)F)c1`, the Potency entry in test [1], in test [2], in test [3], in test [4], in test [5] and in test [7] was “inactive” in each case. For the same compound, in test [6], the Potency was 22.5 µM (active).
As to `NC(=O)c1ccc(C[C@H](C(=O)O)N2C(=O)c3ccc(C(=O)O)cc3C2=O)cc1`, the Potency entry in test [1], in test [2], in test [3], in test [4], in test [5] and in test [7] was “inactive” in each case. Also, in test [6], the Potency entry was “inactive”.
For `COc1cc(NS(=O)(=O)c2ccc([N+](=O)[O-])cc2)c2ncccc2c1`, the Potency was 7.08 µM (active) in test [1]; 0.712 µM (active) in test [2]; 20 µM (active) in test [3]; 10 µM (active) in test [4]; 3.16 µM (active) in test [5]; 5.65 µM (active) in test [6].
`CCOC(=O)c1ccc(O)c2ncc(-c3ccc(C(=N)N)cc3)cc12`: the Potency entry in test [1], in test [2], in test [3], in test [5] and in test [6] was “inactive” throughout. In test [4], the Potency is 10.1 µM (active).
Turning to `COc1cc(F)cc(F)c1[S+](=O)([O-])N1CCN([S+](=O)([O-])c2ccc3c(c2)OCCO3)CC1`, the Potency result in test [1], in test [2], in test [3], in test [4], in test [5] and in test [7] was “inactive” in each case. In addition, the Potency entry in test [6] is “inactive”.
Take `Cc1nnc(-c2ccccc2C(C)C)nc1NCc1ccc(-c2cccnc2)cc1`: the Potency entry in test [1], in test [2], in test [3], in test [5], in test [7] and in test [6] was “inactive” throughout. Also, the Potency in test [4] is 12.7 µM (active).
As for `N#Cc1c(-c2csc(-c3no[n+]([O-])c3C#N)c2)no[n+]1[O-]`, the Potency in test [1] was 14.1 µM (active); in test [2], 6.34 µM (active); in test [4], 12.7 µM (active); in test [5], 2.25 µM (active); in test [6] it was 11.3 µM (active). The Potency result in test [3] and in test [7] was “inactive” throughout.
Regarding `O=C(O)c1ccc(O)c2ncc(N3CCCN(C4CCCC4)CC3)cc12`, the Potency entry in test [1], in test [2], in test [3], in test [5] and in test [6] was “inactive” throughout. In test [4], the Potency was 14.2 µM (active).
For the compound `N#Cc1c(C(=O)c2cccs2)no[n+]1[O-]`, the Potency in test [1] was 3.98 µM (active); in test [2], 2.24 µM (active); in test [3] it was 0.282 µM (active); in test [4], 1.59 µM (active); in test [5], 3.16 µM (active); in test [6], 0.225 µM (active).
On to `Cc1ccc(C[C@@H](NS(=O)(=O)c2ccc(C(=O)O)cc2)C(=O)O)cc1`, for which the Potency entry in test [1], in test [2], in test [3], in test [4], in test [5] and in test [7] was “inactive” each time. In addition, the Potency entry in test [6] is “inactive”.
For the compound `CC(=O)Nc1ccc(S(=O)(=O)N2CCN(S(=O)(=O)c3ccc4c(c3)OCCO4)CC2)cc1`, the Potency entry in test [1], in test [2], in test [3], in test [4], in test [5] and in test [7] was “inactive” in each case. In addition, the Potency entry in test [6] is “inactive”.
In the case of `O=C(NN1CCCC1)NS(=O)(=O)c1ccc(Cl)cc1`, the Potency entry in test [1], in test [2], in test [3], in test [4], in test [5] and in test [6] was “inactive” each time.
For `Fc1ccc(CSc2nc3ncc(Br)cc3[nH]2)cc1`, the Potency entry in test [1], in test [2], in test [3], in test [4], in test [5] and in test [7] was “inactive” throughout. Besides, the Potency entry in test [6] is “inactive”.
Consider `NC(=O)C1CCN(c2ncc(-c3ccc4c(c3)OCCO4)s2)CC1`, for which the Potency in test [1] was 0.896 µM (active); in test [2], 7.12 µM (active); in test [4], 7.98 µM (active); in test [5], 8.96 µM (active); in test [6] it was 0.712 µM (active). The Potency result in test [3] was “inactive”.
For the compound `O=S1(=O)N=C(Oc2ccccc2)c2ccccc21`, the Potency result in test [1], in test [2], in test [3], in test [5], in test [7] and in test [6] was “inactive” in each case. In test [4], the activity change, negative = inhibition is -14.1% [at 0.022 µM].
Regarding `N#Cc1ccc(-c2ccc(CNc3ccc(N4CCCCC4)cc3)o2)cc1`, the Potency in test [1] is 0.0712 µM (active); in test [2], 0.712 µM (active); in test [4] it was 11.3 µM (active); in test [5] it was 2.25 µM (active); in test [6], 8.96 µM (active). In addition, the Potency result in test [3] is “inactive”.
`Cc1nc(C)c(-c2ccc3ncnc(NCc4ncc[nH]4)c3c2)s1`: the Potency entry in test [1], in test [2], in test [3], in test [4], in test [5] and in test [7] was “inactive” in each case. In addition, the Potency result in test [6] is “inactive”.
Take `FC(F)(F)c1cccc(N2CCN(C(=S)Nc3nccc4cccnc34)CC2)c1`: the Potency is 11.3 µM (active) in test [1]; 28.2 µM (active) in test [2]; 7.94 µM (active) in test [3]; 11.3 µM (active) in test [4]; 10.1 µM (active) in test [5]; 7.98 µM (active) in test [6].
For `Cn1ncc(-c2nnc(-c3ccccc3)n2CCCn2ccnc2)c1N`, the Potency result in test [1], in test [2], in test [3], in test [4], in test [5] and in test [7] was “inactive” each time. Also, the Potency entry in test [6] was “inactive”.
As to `Nc1nnc(-c2ccc3ccccc3c2)o1`, the Potency entry in test [1], in test [2], in test [3], in test [4], in test [5] and in test [7] was “inactive” throughout. In test [6], the Potency entry is “inactive”.
For the compound `Cc1ccc(S(=O)(=O)NC(N)=NCCC[C@@H](NC(=O)CNC(=O)c2ccccc2)C(=O)Nc2cc(C(F)(F)F)ccc2Cl)cc1`, the Potency entry in test [1], in test [2], in test [3], in test [4], in test [5] and in test [7] was “inactive” each time. Moreover, in test [6], the Potency result is “inactive”.
